Reference: PubChem BioAssay AID771 (SRMLSC, 2007)
In all, about 3,300 compounds went through this assay and about 55 (2%) were called active.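 Rule for the calls: active = growth inhibition above 90%, meaning viable cell count by imaging cut by more than 90% versus vehicle controls; inactive = growth inhibition below 90%.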 For the sample, actives were picked, then their nearest neighbours and some compounds at random.

Experiment: HT29 colon tumor cell growth inhibition, primary screen, imaging, high content imaging, 48 h, CellTiter-Glo (AID 771);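 for condensed nuclei: condensed means Hoechst nuclear area under control median minus 1.5 SD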
Details: HCS imaging cell count, at 10 µM, stronger effect = higher value; for condensed nuclei: measured here: percent cells with condensed nuclei
[1] = measured here: ATP CellTiter-Glo viability inhibition

Row | Structure (SMILES) | growth inhibition | condensed nuclei [%] | growth inhibition [1] [%]
1 | COc1ccc(OCC(=O)N2CCN(C(=O)c3cccc4ccccc34)CC2)cc1 | -1.2% (inactive) | 2 | -3.25
2 | CCCCOC(=O)CSC1=C(C#N)C(c2ccc3c(c2)OCO3)CC(=O)N1 (stereo unspecified) | -15.7% (inactive) | 2.23 | -8.71
3 | CN(C)CCCN1c2ccccc2Sc2ccccc21 | 40.7% (inactive) | 5.02 | 
4 | O=C(NCCCn1ccnc1)c1cccnc1 | -11.4% (inactive) | 2.67 | -30.1
5 | COCCNc1oc(-c2ccc(C)cc2)nc1C#N | 11.6% (inactive) | 2.76 | -12.3
6 | C=CCNc1nc(N2CCOCC2)c(C#N)c2c1CN(C)CC2 | -13.1% (inactive) | 0.96 | -3.95
7 | CNCCC(Oc1ccc(C(F)(F)F)cc1)c1ccccc1 (stereo unspecified) | 98.6% (active) | 23.4 | 
8 | CCN1CCc2c(C#N)c(N3CCOCC3)nc(NCc3ccccc3)c2C1 | 21.2% (inactive) | 2.32 | 14.1
9 | CCC1(C)Cc2ccccc2-c2nc(NCCO)n(-c3ccccc3)c(=O)c21 (stereo unspecified) | 60.4% (inactive) | 2.11 | 4.3
10 | CC(=O)c1ccc(O)c(CO)c1 | -13.1% (inactive) | 2.86 | -11.8
11 | N#Cc1c(NCCN)nc(NCc2ccccc2)c2c1CCN(Cc1ccccc1)C2 | 93.1% (active) | 30.8 | 87.7
12 | C[C@]12CC[C@@H]3c4ccc(O[C@@H]5O[C@H](C(=O)O)[C@@H](O)[C@H](O)[C@H]5O)cc4CC[C@H]3[C@@H]1C[C@@H](O)[C@@H]2O | -7.06% (inactive) | 1.8 | 
13 | N#CC1=C(SCC(=O)c2ccc(Br)cc2)NC2=C(C(=O)CCC2)C1c1ccco1 (stereo unspecified) | 68.9% (inactive) | 7.14 | 54.1
14 | Fc1ccccc1-c1nc(NCCCN2CCOCC2)c2ccccc2n1 | 40% (inactive) | 7.24 | 34.1
15 | CSc1ccc2c(c1)N(CCC1CCCCN1C)c1ccccc1S2 (stereo unspecified) | 8.58% (inactive) | 2.87 | 
16 | COC(=O)Nc1nc2ccc(Sc3ccccc3)cc2[nH]1 | 90.4% (active) | 42 | 
17 | Cc1ccc2[nH]c3c(N4CCCCCC4)ncnc3c2c1 | 96.6% (active) | 38.1 | 93
18 | CCCCC(=O)NC(Nc1ccc(C)cn1)(C(=O)OCC)C(F)(F)F (stereo unspecified) | -56.4% (inactive) | 2.76 | -18.7
19 | CC(NC(=O)c1ccc(=O)oc1)c1ccccc1 (stereo unspecified) | 53.4% (inactive) | 5.45 | -2.53
20 | CCOc1ccc(C2C(C#N)=C(N)SC(N)=C2C#N)cc1OC | 25.3% (inactive) | 0.7 | 1.94

Row | Structure (SMILES) | growth inhibition | condensed nuclei [%] | growth inhibition [1] [%]
21 | CNCCC=C1c2ccccc2CCc2ccccc21 | 97.6% (active) | 32.9 | 
22 | O=C(NCCN1CCCCC1)/C(=N\O)c1ccccc1 | -0.27% (inactive) | 1.08 | -18.5
23 | COc1ccc(/C(O)=C2\C(=O)C(=O)N(c3cc(C)on3)C2c2cccc(OC)c2OC)cc1C (stereo unspecified) | 37.5% (inactive) | 2.33 | -6.66
24 | Cc1cccc(-n2ncc3c(NCCN4CCOCC4)ncnc32)c1 | 15.5% (inactive) | 3.92 | 9.31
25 | CN1CCc2c(C#N)c(N3CCCCC3)nc(NCc3ccccc3)c2C1 | 94.8% (active) | 19.2 | 84.9
26 | C[C@]12CC[C@@H]3c4ccc(O)cc4CC[C@H]3[C@@H]1CC[C@@H]2OC(=O)CCC(=O)O | -33.9% (inactive) | 0.84 | 
27 | CN(C)CCCN1c2ccccc2CCc2ccccc21 | -27.8% (inactive) | 2.51 | 
28 | Clc1ccc2[nH]c3c(NCCN4CCOCC4)ncnc3c2c1 | 90.1% (active) | 8.91 | 74.8
29 | OCCN1CCN(CCCN2c3ccccc3Sc3ccc(Cl)cc32)CC1 | 84.9% (inactive) | 46.7 | 
30 | CN(C)CCCN1c2ccccc2Sc2ccc(C(F)(F)F)cc21 | 93.8% (active) | 30.8 | 
31 | CCOC(=O)C1=C(C)N=C2SC(C)C(=O)N2C1c1ccc(OC(C)=O)c(OC)c1 (stereo unspecified) | 42.7% (inactive) | 1.51 | 12.7
32 | CCCOC(=O)CSC1=C(C#N)C(c2ccc3c(c2)OCO3)CC(=O)N1 (stereo unspecified) | 75.6% (inactive) | 7.29 | 56.6
33 | CC1CN(C2CCN(C(=O)c3ccccc3Cl)CC2)CC(C)O1 (stereo unspecified) | -18.6% (inactive) | 4.01 | -39.5
34 | COc1cccc2c(=O)c(SC(F)(F)C(F)C(F)(F)F)c(C)[nH]c12 (stereo unspecified) | 91.7% (active) | 11.3 | 63.5
35 | C(=N\n1cnnc1)/c1cccc(Oc2ccccc2)c1 | -29.2% (inactive) | 2.95 | -4.38
36 | OC(CCN1CCCC1)(c1ccccc1)C1CCCCC1 (stereo unspecified) | 57.7% (inactive) | 7.95 | 
37 | C=CC(O)Cc1c(C)n[nH]c1C (stereo unspecified) | -31.7% (inactive) | 2.84 | 7.27
38 | C=CCOC(=O)C1=C(C)NC(SCC(=O)N(CC)CC)=C(C#N)C1c1ccccc1 (stereo unspecified) | 54.1% (inactive) | 4.29 | 3.16
39 | Cc1cc(C)nc(NC2=NCC(=O)N2c2cccc(Cl)c2)n1 | 27.2% (inactive) | 3.28 | -9.73
